From the supplement of paper PMC7411054
Structures can show the parent of a compound that is named as a salt.

Legend:
Experiment in all cases: lowest phenotypically active concentration; higher = less potent
Conditions in all cases: treatment time: 24 h
HepG2-ACTB-RAB5A = system: HepG2-ACTB-RAB5A
How it was run: (§1)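 Four wells per concentration (0.3, 1, 3 or 9 µM) were treated for 24 h in each of fifteen gene-edited reporter lines from A549, HepG2 and WPMY1 cells, then imaged live. After normalising live-cell features to solvent control wells, deviation was defined as ≥3 of 4 wells lying past the 95th percentile of control Euclidean distances. Reproducibility was defined as a median replicate Pearson correlation above the 95th percentile of non-replicates. Both had to hold for phenotypic activity.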

HepG2-CANX-COX4 = system: HepG2-CANX-COX4
How it was run: as §1

HepG2-GM130-SQSTM1 = system: HepG2-GM130-SQSTM1
How it was run: as §1

HepG2-TP53BP1-CLTA = system: HepG2-TP53BP1-CLTA
How it was run: as §1

HepG2-TUBA1B-RELA = system: HepG2-TUBA1B-RELA
How it was run: as §1

WPMY1-ACTB-RAB5A = system: WPMY1-ACTB-RAB5A
How it was run: as §1

WPMY1-CANX-COX4 = system: WPMY1-CANX-COX4
How it was run: as §1

WPMY1-GM130-SQSTM1 = system: WPMY1-GM130-SQSTM1
How it was run: as §1

WPMY1-TP53BP1-CLTA = system: WPMY1-TP53BP1-CLTA
How it was run: as §1

WPMY1-TUBA1B-RELA = system: WPMY1-TUBA1B-RELA
How it was run: as §1

Measured: lowest phenotypically active concentration

CN(C)CCCNc1c2c(=O)n(C)c(=O)nc-2n(C)c2ccccc12
3 µM: WPMY1-TUBA1B-RELA
9 µM: all other assays above

COc1cc([C@@H]2c3cc4c(cc3[C@@H](O[C@@H]3O[C@@H]5CO[C@@H](c6cccs6)O[C@H]5[C@H](O)[C@H]3O)[C@H]3COC(=O)[C@H]23)OCO4)cc(OC)c1O [teniposide]
≤ 0.3 µM: all assays above

COc1cccc(-c2cc(F)ccc2[C@H]2Cc3nc(N)nc(C)c3C(=O)N2)n1
≤ 0.3 µM: all assays above

C=CC(=O)Nc1cccc(Nc2nc(Nc3ccc(OCCOC)cc3)ncc2F)c1
9 µM: HepG2-TP53BP1-CLTA | HepG2-TUBA1B-RELA | WPMY1-TP53BP1-CLTA
3 µM: all other assays above

CCCCc1oc2ccccc2c1C(=O)c1cc(I)c(OCCN(CC)CC)c(I)c1 [amiodarone]
3 µM: HepG2-TUBA1B-RELA
9 µM: all other assays above

COc1ccc(C[C@H](N)C(=O)N[C@H]2[C@@H](O)[C@H](n3cnc4c(N(C)C)ncnc43)O[C@@H]2CO)cc1 [Puromycin dihydrochloride]
1 µM: WPMY1-CANX-COX4 | WPMY1-TP53BP1-CLTA | WPMY1-TUBA1B-RELA
≤ 0.3 µM: all other assays above

CC(C)(N)c1cc(C(=O)N[C@@H]2CCc3ccc(OC4=C5CCC(=O)N=C5NC=C4)cc3C2)cc(C(F)(F)F)c1 [ML 786 dihydrochloride]
1 µM: WPMY1-ACTB-RAB5A | WPMY1-CANX-COX4 | WPMY1-GM130-SQSTM1 | WPMY1-TP53BP1-CLTA
9 µM: WPMY1-TUBA1B-RELA
≤ 0.3 µM: all other assays above

Cc1cc(C)cc(C(=O)NOCCCCCC(=O)NO)c1
1 µM: HepG2-GM130-SQSTM1 | HepG2-TP53BP1-CLTA | WPMY1-ACTB-RAB5A
≤ 0.3 µM: all other assays above

C=C1CN(Cc2ccc(C(=O)Nc3ccccc3N)cc2)C(=O)c2ccccc21
3 µM: WPMY1-TUBA1B-RELA
1 µM: HepG2-GM130-SQSTM1 | HepG2-TP53BP1-CLTA | HepG2-TUBA1B-RELA
≤ 0.3 µM: all other assays above

COc1cc2c(Nc3ccc(Br)cc3F)ncnc2cc1OCC1CCN(C)CC1 [vandetanib]
9 µM: WPMY1-TP53BP1-CLTA
1 µM: HepG2-TUBA1B-RELA
3 µM: all other assays above

CCc1cc(-c2n[nH]c(C)c2-c2ccc3c(c2)OCCO3)c(O)cc1O
9 µM: HepG2-TUBA1B-RELA
3 µM: all other assays above

Oc1cccc(-c2nc(N3CCOCC3)c3oc4ncccc4c3n2)c1 [PI 103 hydrochloride]
≤ 0.3 µM: all assays above

C[C@@H]1CN(CC(=O)Nc2ccc3c(c2)Cc2cccc(-c4cc(=O)cc(N5CCOCC5)o4)c2S3)C[C@H](C)O1
1 µM: HepG2-ACTB-RAB5A
9 µM: WPMY1-TUBA1B-RELA
3 µM: all other assays above

O=C(O)c1ccc(Nc2ncc3c(n2)-c2ccc(Cl)cc2C(c2c(F)cccc2F)=NC3)cc1
3 µM: WPMY1-CANX-COX4
9 µM: WPMY1-GM130-SQSTM1
≤ 0.3 µM: all other assays above

Cn1cc(-c2[nH]c3cc(NC(=O)[C@H](N)C4CCCCC4)cc4c3c2C=NNC4=O)cn1
3 µM: HepG2-CANX-COX4 | HepG2-TP53BP1-CLTA
1 µM: HepG2-ACTB-RAB5A | HepG2-GM130-SQSTM1 | HepG2-TUBA1B-RELA
≤ 0.3 µM: all other assays above

CC(C)c1cc(-c2n[nH]c(=O)n2-c2ccc3c(ccn3C)c2)c(O)cc1O [ganetespib]
≤ 0.3 µM: all assays above

COc1ccc(S(=O)(=O)N(C(C)=O)c2ccccc2/C=C/c2cc[n+]([O-])cc2)cc1
1 µM: WPMY1-ACTB-RAB5A | WPMY1-TUBA1B-RELA
3 µM: all other assays above

Nc1nccc2c1ncn2[C@@H]1C=C(CO)[C@@H](O)[C@H]1O [3-Deazaneplanocin A hydrochloride]
3 µM: WPMY1-TP53BP1-CLTA
≤ 0.3 µM: HepG2-CANX-COX4
1 µM: all other assays above

COc1c(C)cnc(Cn2cnc3c(Cl)nc(N)nc32)c1C
≤ 0.3 µM: all assays above
